Test results published in PubChem BioAssay (NCATS).
Results filed as inconclusive are left out. Active and inactive are the calls of the source. Calls come from the whole dose curve; as a rule, active = well fitted cell-killing curve with a large enough effect; inconclusive = small, poorly fitted or top-dose-only effect, or effect the other way; inactive = no such curve, though single readings can be large or run the other way.

Assay: Quantitative High-Throughput drug screen in 47 multiple myeloma cell lines against the NCATS MIPE library collection: Karpas25_ECACC cell viability assay (AID 1918968; note: nearly all actives have a fitted effect of over 35% in size)
Details: Karpas25 myeloma viability, CellTiter-Glo ATP, 48 h; series mostly up to 45.8 µM; viability (% of control): at the top concentration
Text: PI: Beverly A. Mock Ph.D.
Laboratory of Cancer Biology and Genetics,
Center for Cancer Research, National Cancer Institute,
National Institute of Health, Bethesda, Maryland
Drug resistance and disease progression are common in multiple myeloma (MM) patients, underscoring the need for new therapeutic combinations. […] We hypothesized that effective combinations would reduce MYC expression and enhance p16 activity. […] These preclinical data identify potentially useful drug combinations for evaluation in drug-resistant MM and reveal potential mechanisms of combined drug sensitivity.
Described herein is the primary MIPE qHTS used to cherrypick compounds. Validated compounds were then further tested for potential synergistic activiy.
[1] Peat TJ, Gaikwad SM, Dubois W, Gyabaah-Kessie N, Zhang S, Gorjifard S, Phyo Z, Andres M, Hughitt VK, Simpson RM, Miller MA, Girvin AT, Taylor A, Williams D, D'Antonio N, Zhang Y, Rajagopalan A, Flietner E, Wilson K, Zhang X, Shinn P, Klumpp-Thomas C, McKnight C, Itkin Z, Chen L, Kazandijian D, Zhang J, Michalowski AM, Simmons JK, Keats J, Thomas CJ, Mock BA. Drug combinations identified by high-throughput screening promote cell cycle transition and upregulate Smad pathways in myeloma. Cancer Lett. 2023 Aug 1;568:216284. doi: 10.1016/j.canlet.2023.216284. Epub 2023 Jun 24. PMID: 37356470; PMCID: PMC10408729.
SEQUENCE No. (e.g., 1, 2, 3, etc.); […] (e.g., Cells, Incubation, Reagent, etc.); VALUE and DESCRIPTION.
1; Cells; 5 uL; white, solid bottom 1536-well Greiner assay plate.
2; Compounds; 23 nL; Kalypsis pin tool (Wako USA) equipped with a 1536-well pin head to transfer to the assay plates.
3; Incubation; 48 hours; 37C incubation.
4; Reagent;5uL; CellTiter Glo (Promega).
5; Detector; 425V; Luminescence; Viewlux PerkinElmer.
NOTES (numbers refer to Sequence numbers above)
1. The cell-based screening methods employed in this study were like those previously published. Briefly, the corresponding myeloma cell lines were screened in 1,536-well plates with 500 cells, 5-uL per well for inhibition of cell viability (assessed by measuring ATP levels with CellTiterGlo).
2. NCATS MIPE 4.0 library of approved and investigational drugs were added using the Kalypsis pin tool. Wells treated with DMSO only for 100% viability and media only wells for 0% viability were used as controls.
3. The assay plates were covered and incubated for 48 hours in a 37C, 5% CO2 incubator with controlled humidity.
4. After 48 hours, CellTilter-GloTM luminescent substrate mix (Promega) reagent was added to the assay plate and plates we incubated for 5 min at room temperature.
5. Signal was measured as median relative luminescence units on a ViewLux (PerkinElmer) multiplate reader.
[1] Heske CM, Davis MI, Baumgart JT, Wilson K, Gormally MV, Chen L, Zhang X, Ceribelli M, Duveau DY, Guha R, Ferrer M, Arnaldez FI, Ji J, Tran HL, Zhang Y, Mendoza A, Helman LJ, Thomas CJ. Matrix Screen Identifies Synergistic Combination of PARP Inhibitors and Nicotinamide Phosphoribosyltransferase (NAMPT) Inhibitors in Ewing Sarcoma. Clin Cancer Res. 2017 Dec 1;23(23):7301-7311. doi: 10.1158/1078-0432.CCR-17-1121. Epub 2017 Sep 12. PMID: 28899971; PMCID: PMC6636827.
Potency is the fitted concentration of half-maximal effect.

| Compound | Potency | viability (% of control) |
| --- | --- | --- |
| Cc1[nH]c(=O)c(C#N)cc1-c1ccncc1 | 9.35 µM (active) | – |
| Cc1cc2c(C(C)C)c(O)c(O)c(C=O)c2c(O)c1-c1c(C)cc2c(C(C)C)c(O)c(O)c(C=O)c2c1O | 5.9 µM (active) | – |
| CCC(C)(C)C(=O)O[C@H]1C[C@@H](C)C=C2C=C[C@H](C)[C@H](CC[C@@H]3C[C@@H](O)CC(=O)O3)[C@H]21 | 18.7 µM (active) | – |
| O=S(=O)(N=Cc1c(O)ccc2ccccc12)c1cccs1 | 1.05 µM (active) | – |
| CCOc1cc(N2CCC(O)CC2)ccc1Nc1ncc2c(n1)N(C)c1ccccc1C(=O)N2C | 9.35 µM (active) | – |
| O=c1[nH]cnc2[nH]ncc12 | – | 90.1% (inactive) |
| CS(=O)(=O)c1cccc(CNc2nc(Nc3ccc4c(c3)CCC(=O)N4)ncc2C(F)(F)F)c1 | 18.7 µM (active) | – |
| Cc1cccc(-c2[nH]c(C(C)(C)C)nc2-c2ccc3nccnc3c2)n1 | 1.32 µM (active) | – |
| COc1ccc(-c2c(-c3ccc(O)cc3O)n[nH]c2C)cc1 | 27 µM (active) | – |
| CN(C)c1ccc(C2Nc3ccc4ccccc4c3C3=C2C(=O)CC(C)(C)C3)cc1Br (stereo not given) | 5.9 µM (active) | – |
| CCOC(=O)N1CCC(=C2c3ccc(Cl)cc3CCc3cccnc32)CC1 | – | 117% (inactive) |
| CCOc1cc(C=C2C(=O)N(c3ccccc3)N=C2C)cc(Cl)c1OCC(=O)OC | 8.33 µM (active) | – |
| NC(=O)c1ccc(I)c([N+](=O)[O-])c1 | 23.5 µM (active) | – |
| COc1ccc(-c2ccc3c(N4CCOC[C@H]4C)nc(N4CCOC[C@H]4C)nc3n2)cc1CO | 0.0166 µM (active) | – |
| Cc1ccccc1C(OCCN(C)C)c1ccccc1 (stereo not given) | – | 125% (inactive) |
| CC(C)C[C@H](NC(=O)[C@@H](O)[C@H](N)Cc1ccccc1)C(=O)O | 20.9 µM (active) | – |
| Cc1[nH]c(=O)c(C#N)cc1-c1ccc2nccn2c1 | – | 76.7% (inactive) |
| Cc1c(CN2CCN(C(=O)C(C)C)CC2)sc2c(N3CCOCC3)nc(-c3cnc(N)nc3)nc12 | 0.059 µM (active) | – |
| CCCS(=O)(=O)Nc1ccc(F)c(C(=O)c2c[nH]c3ncc(-c4ccc(Cl)cc4)cc23)c1F | 9.35 µM (active) | – |
| CCCS(=O)(=O)Nc1ccc(F)c(C(=O)c2c[nH]c3ncc(Cl)cc23)c1F | 14.8 µM (active) | – |

| Compound | Potency | viability (% of control) |
| --- | --- | --- |
| COc1ccc([C@@H]2CC(=O)c3c(O)cc(O[C@@H]4O[C@H](CO[C@@H]5O[C@@H](C)[C@H](O)[C@@H](O)[C@@H]5O)[C@@H](O)[C@H](O)[C@@H]4O)cc3O2)cc1O | – | 109% (inactive) |
| CNC(=O)c1ccc(N2C(=S)N(c3ccc(C#N)c(C(F)(F)F)c3)C(=O)C2(C)C)cc1F | 18.7 µM (active) | – |
| CC(C)(Sc1ccc(CCN(CCCCC2CCCCC2)C(=O)NC2CCCCC2)cc1)C(=O)O | – | 132% (inactive) |
| Cc1cc([C@@H](C)Nc2ccccc2C(=O)O)c2nc(N3CCOCC3)cc(=O)n2c1 | 3.03 µM (active) | – |
| CC(C)NCC(O)COc1ccc(COCCOC(C)C)cc1 (stereo not given) | – | 101% (inactive) |
| CO[C@@H]1[C@H](N(C)C(=O)c2ccccc2)C[C@H]2O[C@]1(C)n1c3ccccc3c3c4c(c5c6ccccc6n2c5c31)C(=O)NC4 | 2.35 µM (active) | – |
| CC(C)(C)NCC(O)c1ccc(O)c(CO)c1 (stereo not given) | 0.0418 µM (active) | – |
| Cc1csc(NC(=O)c2sc3nc4c(c(C(F)(F)F)c3c2N)CCC4)n1 | 1.48 µM (active) | – |
| CS(=O)(=O)Oc1ccc2c(NC(N)=O)c(C(=O)c3ccc(Cl)cc3Cl)oc2c1 | 4.69 µM (active) | – |
| CC(C)OC(=O)C1=CN(C(=O)c2ccc(F)c(F)c2)CC(C)(C)c2c1[nH]c1ccccc21 | – | 88.5% (inactive) |
| OCCn1cc(-c2cnc3nnn(Cc4ccc5ncccc5c4)c3n2)cn1 | 14.8 µM (active) | – |
| COc1ccc(CC2=NN3C([C@@H](CCc4ccccc4)[C@@H](C)O)=NC(C)C3C(=O)N2)cc1OC (stereo not given in full) | – | 118% (inactive) |
| Cc1n[nH]c(C)c1Cc1sc2c(c1C(=O)N1C[C@H](O)CO1)c(=O)n(C)c(=O)n2CC(C)C | – | 124% (inactive) |
| Nc1nc2[nH]cc(CCc3ccc(C(=O)N[C@@H](CCC(=O)O)C(=O)O)cc3)c2c(=O)[nH]1 | – | 113% (inactive) |
| Cc1ccc(N(CC2=NCCN2)c2cccc(O)c2)cc1 | 4.69 µM (active) | – |
| CCC(=O)N[C@H]1CC[C@H](C(=O)N(C)c2ccc(-c3nc4ccccc4o3)cc2)C1 | 7.43 µM (active) | – |
| Nc1nc2ccc(OC(F)(F)F)cc2s1 | – | 92.9% (inactive) |
| CCn1c(-c2nonc2N)nc2cnc(Oc3cccc(NC(=O)c4ccc(OCCN5CCOCC5)cc4)c3)cc21 | 2.35 µM (active) | – |
| OCCC#Cc1nc(-c2ccc(F)cc2)c(-c2ccncc2)n1CCCc1ccccc1 | 16.6 µM (active) | – |
| Cc1cc(-c2ccc(CC(=O)Nc3ccc(-c4cccnc4)cc3)cc2)ccn1 | 18.7 µM (active) | – |
